Data reported in PubChem BioAssay (NCI).
Compounds without any hit were thinned out: in the full panel of roughly 83,000, 20% have a hit.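 Percent growth is the endpoint: 0 to 100 indicates growth inhibition (40 means 60% inhibition), 0 means no net growth, and negative values indicate cell death.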 Calls of active or inactive are those of the source. Rule for the calls: active = growth percent below 10; inactive = the rest.

Tests used:
Experiment in all cases: NCI-60 one-dose screen, 48 h (100 = growth as untreated, 0 = no growth, -100 = all killed)
Settings in all cases: 10 µM unless noted
T-47D breast = test system: T-47D breast
BT-549 breast = test system: BT-549 breast
MDA-MB-435 melanoma = test system: MDA-MB-435 melanoma
SW-620 colon = test system: SW-620 colon
MCF7 breast = test system: MCF7 breast
HCT-116 colon = test system: HCT-116 colon
HCC-2998 colon = test system: HCC-2998 colon
KM12 colon = test system: KM12 colon

Measured: growth

CC(C)C(=O)c1ccc(Cl)s1
inactive: T-47D breast 90.4% | BT-549 breast 104% | MDA-MB-435 melanoma 106% | SW-620 colon 107% | MCF7 breast 88.9% | HCT-116 colon 97% | HCC-2998 colon 99.7% | KM12 colon 100%

O=C1/C(=C/c2ccc(Cl)cc2)CCC/C1=C\c1ccc(Cl)cc1
inactive: T-47D breast 79.6% | BT-549 breast 97% | MDA-MB-435 melanoma 15.9% | SW-620 colon 30.6% | MCF7 breast 17.3% | HCC-2998 colon 28.6% | KM12 colon 18.7%
active: HCT-116 colon -42.6%

Oc1ccc(CN(Cc2ccc(C(F)(F)F)cc2)Cc2ccc(O)c3ncccc23)c2cccnc12
inactive: T-47D breast 20.2% | BT-549 breast 32.9% | MDA-MB-435 melanoma 31.4% | SW-620 colon 18.1% | MCF7 breast 13.7% | HCT-116 colon 18% | HCC-2998 colon 34.1% | KM12 colon 18.8%

CC[C@H](Nc1ncnc2nc[nH]c12)c1nc2cccc(NCc3ccc(C(=O)NO)o3)c2c(=O)n1-c1ccccc1
inactive: T-47D breast 80.8% | BT-549 breast 86% | MDA-MB-435 melanoma 105% | SW-620 colon 107% | MCF7 breast 91.4% | HCT-116 colon 96.9% | HCC-2998 colon 104% | KM12 colon 103%

CC1=NN(c2cccc(Cl)c2)C(=O)/C1=C\c1cn(-c2nc(N3CCOCC3)nc(N3CCOCC3)n2)c2ccccc12
inactive: T-47D breast 99.8% | BT-549 breast 103% | MDA-MB-435 melanoma 100% | SW-620 colon 110% | MCF7 breast 98.9% | HCT-116 colon 94.9% | HCC-2998 colon 104% | KM12 colon 107%

CCCOC(=O)c1c(C)n(C)c2scc[n+]12
inactive: T-47D breast 92.8% | BT-549 breast 80.5% | MDA-MB-435 melanoma 90.9% | SW-620 colon 77.8% | MCF7 breast 96.7% | HCT-116 colon 70.3% | HCC-2998 colon 184% | KM12 colon 74%

CCCCCCN(CCCCCC)CCC(=O)Nc1ccc(S(=O)(=O)c2ccc(NC(=O)CCN(CCCCCC)CCCCCC)cc2)cc1
inactive: T-47D breast 60% | BT-549 breast 87.5% | MDA-MB-435 melanoma 90.5% | SW-620 colon 84.6% | MCF7 breast 68.7% | HCT-116 colon 61.2% | HCC-2998 colon 32.5% | KM12 colon 89.5%

COC(=O)/C(Br)=C/c1c[nH]c2ccc(Br)cc12
inactive: T-47D breast 72% | BT-549 breast 88.7% | MDA-MB-435 melanoma 85.7% | SW-620 colon 94.4% | MCF7 breast 75% | HCT-116 colon 69.1% | HCC-2998 colon 102% | KM12 colon 92%

CCCCCCCCc1ccc(CCC(N)(CO)CO)cc1
inactive: T-47D breast 34% | BT-549 breast 73.5%
active: MDA-MB-435 melanoma -43.6% | SW-620 colon -83.8% | MCF7 breast -69% | HCT-116 colon -69.8% | HCC-2998 colon -85.6% | KM12 colon -66.5%

C=CCSc1nnc(COc2ccc3c(C)c(Cc4ccccc4)c(=O)oc3c2C)o1
inactive: T-47D breast 96% | BT-549 breast 100% | MDA-MB-435 melanoma 103% | SW-620 colon 99.2% | MCF7 breast 95.7% | HCT-116 colon 95.6% | HCC-2998 colon 104% | KM12 colon 101%

CC1Cc2cc(F)ccc2-n2cccc21 (stereo not given)
inactive: T-47D breast 102% | BT-549 breast 111% | MDA-MB-435 melanoma 96.9% | SW-620 colon 96.1% | MCF7 breast 107% | HCT-116 colon 114% | HCC-2998 colon 106% | KM12 colon 110%

CCCC(=O)NNc1[nH]c(-c2cc(OC)c(OC)c(OC)c2)cc1C(=O)OCC
inactive: T-47D breast 82.1% | BT-549 breast 100% | MDA-MB-435 melanoma 101% | SW-620 colon 109% | MCF7 breast 117% | HCT-116 colon 93% | HCC-2998 colon 95.3% | KM12 colon 125%

N=C(N)c1ccc(-c2ccc(-c3ccc(Cl)cc3)s2)s1
active: T-47D breast -31.7% | MDA-MB-435 melanoma -91.4% | SW-620 colon -69.5% | MCF7 breast -66% | HCT-116 colon -98.4% | HCC-2998 colon -74.2% | KM12 colon -85.3%
inactive: BT-549 breast 76.4%

COc1ccc2c(c1)/C(=C1/S/C(=N/c3nnc(C)s3)NC1=O)C(=O)N2Cc1ccc(Br)cc1
inactive: T-47D breast 22% | BT-549 breast 42.9% | MDA-MB-435 melanoma 39.3% | SW-620 colon 44.5% | MCF7 breast 35.1% | HCT-116 colon 19.7% | HCC-2998 colon 46.1% | KM12 colon 27.7%

C[C@]12CC[C@H]3[C@@H](CC[C@H]4C[C@@H](O)CC[C@@]43C)[C@@H]1CC(=O)C2
inactive: T-47D breast 106% | BT-549 breast 103% | MDA-MB-435 melanoma 116% | SW-620 colon 103% | MCF7 breast 124% | HCT-116 colon 99.3% | HCC-2998 colon 101% | KM12 colon 108%

CCCCCCCCCCN1CC2CCCCC2C1 (stereo not given)
inactive: T-47D breast 56.7% | BT-549 breast 69% | MDA-MB-435 melanoma 91.3% | SW-620 colon 74.2% | MCF7 breast 65% | HCT-116 colon 53.6% | HCC-2998 colon 82.9% | KM12 colon 65.3%

Nc1cc2c(cc1Br)[nH]c(=O)c1ccccc12
active: MDA-MB-435 melanoma -42.6%
inactive: T-47D breast 29.6% | BT-549 breast 65.1% | SW-620 colon 61% | MCF7 breast 15.9% | HCT-116 colon 19.2% | HCC-2998 colon 68% | KM12 colon 26.2%

COC(=O)C(N)CC(C)C (stereo not given)
inactive: T-47D breast 92% | BT-549 breast 97.9% | MDA-MB-435 melanoma 106% | SW-620 colon 103% | MCF7 breast 98.3% | HCT-116 colon 93.5% | HCC-2998 colon 111% | KM12 colon 93.8%

S=C(N/N=C/c1cc(Cl)cc(Cl)c1)NC12CC3CC(CC(C3)C1)C2
active: T-47D breast -8.35%
inactive: BT-549 breast 98% | MDA-MB-435 melanoma 78.4% | SW-620 colon 73.8% | MCF7 breast 82.5% | HCT-116 colon 69.4% | HCC-2998 colon 115% | KM12 colon 105%

COc1cc(-c2nc(/C=C3/C(=O)Nc4ccccc43)c3ccccn23)cc(OC)c1OC
inactive: T-47D breast 53.7% | BT-549 breast 94% | MDA-MB-435 melanoma 55.6% | SW-620 colon 88.7% | MCF7 breast 40.1% | HCT-116 colon 67.2% | HCC-2998 colon 78.1% | KM12 colon 47.6%

CCCCCCCCCCCCc1ccc([N+](CC)(CC)CC)cc1
inactive: T-47D breast 18.6% | BT-549 breast 30.2% | MDA-MB-435 melanoma 13.9% | SW-620 colon 58.8% | MCF7 breast 27.9% | HCT-116 colon 41.8% | HCC-2998 colon 36.7% | KM12 colon 25.6%

N=C(N)N=Nc1ccc(NN=C(N)N)c2ccccc12
inactive: T-47D breast 86.3% | BT-549 breast 81.1% | MDA-MB-435 melanoma 115% | SW-620 colon 103% | MCF7 breast 97.4% | HCT-116 colon 88.8% | HCC-2998 colon 106% | KM12 colon 109%

CN(C)CCOC(=O)C(C)(C)C
inactive: T-47D breast 103% | BT-549 breast 112% | MDA-MB-435 melanoma 104% | SW-620 colon 91.6% | MCF7 breast 99.3% | HCT-116 colon 103% | HCC-2998 colon 110% | KM12 colon 106%

COC(=O)[C@H](Cc1cn(C)cn1)NC(=O)[C@@H](NC(=O)Nc1cc(C(F)(F)F)cc(C(F)(F)F)c1)C(C)(C)C
active: T-47D breast -63.9% [100 µM] | BT-549 breast -90.4% [100 µM] | MDA-MB-435 melanoma -89.3% [100 µM] | SW-620 colon -46.4% [100 µM] | MCF7 breast -59.2% [100 µM] | HCT-116 colon -91.5% [100 µM] | HCC-2998 colon -94.2% [100 µM] | KM12 colon -88.7% [100 µM]

CC(=O)CC(=O)OC/C=C(/C)CCC=C(C)C
inactive: T-47D breast 123% | BT-549 breast 102% | MDA-MB-435 melanoma 114% | SW-620 colon 105% | MCF7 breast 99.6% | HCT-116 colon 98.9% | HCC-2998 colon 97.2% | KM12 colon 105%

CCNc1nnc(COc2ccc(CNC(=O)CCCC/C=C/C(C)C)cc2OC)o1
inactive: T-47D breast 81% | BT-549 breast 102% | MDA-MB-435 melanoma 104% | SW-620 colon 110% | MCF7 breast 95.2% | HCT-116 colon 87.2% | HCC-2998 colon 103% | KM12 colon 98.2%

O=C(NCCO)C(F)(F)F
inactive: T-47D breast 95.8% | BT-549 breast 106% | MDA-MB-435 melanoma 108% | SW-620 colon 105% | MCF7 breast 95.6% | HCT-116 colon 108% | HCC-2998 colon 97% | KM12 colon 107%

CC1(C)C(O)NC(Cl)=C(C#N)C1(C#N)C#N (stereo not given)
inactive: T-47D breast 106% | BT-549 breast 104% | MDA-MB-435 melanoma 113% | SW-620 colon 102% | MCF7 breast 107% | HCT-116 colon 101% | HCC-2998 colon 90.4% | KM12 colon 112%

O=C(CCl)NC1c2ccccc2Oc2ccccc21
inactive: T-47D breast 65.9% | BT-549 breast 55.2% | MDA-MB-435 melanoma 62.7% | SW-620 colon 57.1% | MCF7 breast 45.8% | HCT-116 colon 45.9% | HCC-2998 colon 111% | KM12 colon 82.6%

O=C1NCCN1/N=C/c1c(Cl)nc2n1CCS2
inactive: T-47D breast 119% | BT-549 breast 97.7% | MDA-MB-435 melanoma 112% | SW-620 colon 103% | MCF7 breast 106% | HCT-116 colon 93.5% | HCC-2998 colon 111% | KM12 colon 101%
